{"source": "paper PMC10668032", "about": "“Altered binding affinity of SIX1-Q177R correlates with enhanced WNT5A and WNT pathway effector expression in Wilms tumor”", "note": "In all, about 33,000 sequences were measured (“e-score”: median about -0.053, highest 2% from about 0.38 on). Many of the other results were omitted from the sample, so the highest values are more common in it than they were.", "data": [{"target": "T1, SIX1 homeodomain (reference allele) (human, UniProt Q15475 108-198)", "T1 sequence": "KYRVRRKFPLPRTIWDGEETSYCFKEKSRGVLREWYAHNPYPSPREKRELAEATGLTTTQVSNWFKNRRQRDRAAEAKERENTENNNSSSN", "assay": "universal protein binding microarray; Universal all-10-mer PBM (8x60K, AMADID 030236), 300 nM GST-tagged protein, Alexa Fluor 488 anti-GST; buffer, salt, pH and temperature not stated (as in Berger); high values mean tight binding", "details": "protein: ivt; tags: N-terminal GST; dsDNA, one strand shown", "procedure,_shortened": "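Homeodomains fused to GST were made by in vitro transcription/translation and measured by anti-GST western blot with a recombinant GST standard curve. At 300 nM final concentration, they were applied in duplicate to universal 'all 10-mer' protein binding microarrays (8×60K format).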", "units": {"binding signal": "E-score"}, "values": [{"sequence": "CTATACTC", "binding signal": "0.243 ± 0.0735"}, {"sequence": "CGTAATCC", "binding signal": "0.276 ± 0.00776"}, {"sequence": "CCCTTCGG", "binding signal": "0.2259 ± 0.00107"}, {"sequence": "ATATTCCC", "binding signal": "0.305 ± 0.0527"}, {"sequence": "GATACCAC", "binding signal": "0.462 ± 0.0103"}, {"sequence": "AGATATCA", "binding signal": "0.451 ± 0.0439"}, {"sequence": "ATCCATTA", "binding signal": "0.244 ± 0.00287"}, {"sequence": "ATATACGC", "binding signal": "0.244 ± 0.0546"}, {"sequence": "ACATCCGG", "binding signal": "0.174 ± 0.064"}, {"sequence": "AGTATCTA", "binding signal": "0.347 ± 0.0371"}, {"sequence": "ATCCATAC", "binding signal": "0.31 ± 0.0347"}, {"sequence": "ATTTGATA", "binding signal": "0.397 ± 0.0881"}, {"sequence": "AGGTATAA", "binding signal": "0.242 ± 0.0818"}, {"sequence": "GATTATTA", "binding signal": "0.209 ± 0.0336"}, {"sequence": "ACAGGGAT", "binding signal": "0.297 ± 0.0162"}, {"sequence": "GAGATCGA", "binding signal": "0.271 ± 0.0142"}, {"sequence": "ACACGGCT", "binding signal": "0.2 ± 0.00761"}, {"sequence": "CGGGGAGA", "binding signal": "0.182 ± 0.0823"}, {"sequence": "ATGGATAG", "binding signal": "0.247 ± 0.00822"}, {"sequence": "ATGATCTC", "binding signal": "0.327 ± 0.0416"}, {"sequence": "ATCTCAAG", "binding signal": "0.215 ± 0.0235"}, {"sequence": "GATAGATA", "binding signal": "0.364 ± 0.0331"}, {"sequence": "CCTATCCC", "binding signal": "0.291 ± 0.0369"}, {"sequence": "CGTATAGA", "binding signal": "0.28 ± 0.00298"}, {"sequence": "TAATCTCA", "binding signal": "0.186 ± 0.0184"}, {"sequence": "ATACGTAG", "binding signal": "0.276 ± 0.0521"}, {"sequence": "CGAGATCC", "binding signal": "0.325 ± 0.0133"}, {"sequence": "CCATATAG", "binding signal": "0.211 ± 0.0217"}, {"sequence": "CCATCCGA", "binding signal": "0.218 ± 0.0511"}, {"sequence": "TATCAAGA", "binding signal": "0.302 ± 0.0583"}, {"sequence": "CAATACGG", "binding signal": "0.178 ± 0.00369"}, {"sequence": "GAATCCGA", "binding signal": "0.188 ± 0.0166"}, {"sequence": "CATATAGC", "binding signal": "0.162 ± 0.0222"}, {"sequence": "GCATCCGA", "binding signal": "0.203 ± 0.0461"}, {"sequence": "GGTATAGA", "binding signal": "0.3008 ± 0.001"}, {"sequence": "TACCCCCA", "binding signal": "0.243 ± 0.0116"}, {"sequence": "CTGGATCA", "binding signal": "0.326 ± 0.0378"}, {"sequence": "ATGGATCA", "binding signal": "0.383 ± 0.00801"}, {"sequence": "GCTATCTA", "binding signal": "0.169 ± 0.00501"}, {"sequence": "ATACTAGG", "binding signal": "0.275 ± 0.02"}, {"sequence": "AGGATAAC", "binding signal": "0.211 ± 0.00987"}, {"sequence": "CGTATCCC", "binding signal": "0.389 ± 0.00815"}, {"sequence": "CGTCGATC", "binding signal": "0.157 ± 0.105"}, {"sequence": "TATCATGA", "binding signal": "0.382 ± 0.0397"}, {"sequence": "TATCAACA", "binding signal": "0.399 ± 0.0298"}, {"sequence": "ACGGTATC", "binding signal": "0.461 ± 0.00576"}, {"sequence": "ATATCGTC", "binding signal": "0.382 ± 0.0428"}, {"sequence": "GATCACAA", "binding signal": "0.31 ± 0.0262"}, {"sequence": "CAATACGA", "binding signal": "0.207 ± 0.026"}, {"sequence": "AGGTGGAT", "binding signal": "0.305 ± 0.034"}, {"sequence": "AATATGCC", "binding signal": "0.16 ± 0.0322"}, {"sequence": "CGATCCTC", "binding signal": "0.333 ± 0.00326"}, {"sequence": "ATCGTATA", "binding signal": "0.324 ± 0.00599"}, {"sequence": "TCATCCGA", "binding signal": "0.255 ± 0.0149"}, {"sequence": "CATATCAC", "binding signal": "0.446 ± 0.0382"}, {"sequence": "AGACGATC", "binding signal": "0.285 ± 0.0103"}, {"sequence": "TATCCATA", "binding signal": "0.39076 ± 0.000148"}, {"sequence": "AGATACGC", "binding signal": "0.349 ± 0.00878"}, {"sequence": "CGGGGATA", "binding signal": "0.413 ± 0.0228"}, {"sequence": "ATTGTATC", "binding signal": "0.367 ± 0.0214"}, {"sequence": "AGGAATCC", "binding signal": "0.197 ± 0.00841"}, {"sequence": "GAACGATA", "binding signal": "0.383 ± 0.0174"}, {"sequence": "ACCTGAGA", "binding signal": "0.158 ± 0.0127"}, {"sequence": "ACAGATAG", "binding signal": "0.208 ± 0.0152"}, {"sequence": "ATCCGGGG", "binding signal": "0.418 ± 0.0155"}, {"sequence": "ATACCTAA", "binding signal": "0.273 ± 0.0487"}, {"sequence": "CATTGATC", "binding signal": "0.265 ± 0.000601"}, {"sequence": "TATCGGAA", "binding signal": "0.368 ± 0.0234"}, {"sequence": "AATCGGGG", "binding signal": "0.181 ± 0.117"}, {"sequence": "GTAGACAC", "binding signal": "0.182 ± 0.0638"}, {"sequence": "AGCCGGAT", "binding signal": "0.382 ± 0.0208"}, {"sequence": "ATCATTAC", "binding signal": "0.295 ± 0.0265"}, {"sequence": "CTGCGATC", "binding signal": "0.322 ± 0.0185"}, {"sequence": "AGGGATAT", "binding signal": "0.45 ± 0.0188"}, {"sequence": "TATATATA", "binding signal": "0.344 ± 0.0349"}, {"sequence": "ACACCTAA", "binding signal": "0.261 ± 0.0204"}, {"sequence": "CAGCTATA", "binding signal": "0.172 ± 0.0266"}, {"sequence": "ACCACACC", "binding signal": "0.174 ± 0.038"}, {"sequence": "CGCGACAC", "binding signal": "0.254 ± 0.0327"}, {"sequence": "ACTGTATA", "binding signal": "0.239 ± 0.0136"}, {"sequence": "CGATCGTA", "binding signal": "0.212 ± 0.0626"}, {"sequence": "ATCATCGG", "binding signal": "0.365 ± 0.0324"}, {"sequence": "ATACATTA", "binding signal": "0.223 ± 0.0139"}, {"sequence": "GATACTAC", "binding signal": "0.432 ± 0.0131"}, {"sequence": "CAGATCAC", "binding signal": "0.3666 ± 0.00216"}, {"sequence": "ATATCCTA", "binding signal": "0.415 ± 0.027"}, {"sequence": "AGGCGGAT", "binding signal": "0.346 ± 0.0312"}, {"sequence": "ATCGGATC", "binding signal": "0.426 ± 0.0203"}, {"sequence": "GTTCGATA", "binding signal": "0.324 ± 0.0131"}, {"sequence": "GGGGTGTA", "binding signal": "0.387 ± 0.00837"}, {"sequence": "CATAGATC", "binding signal": 0.249}, {"sequence": "CCGATCTC", "binding signal": "0.316 ± 0.0192"}, {"sequence": "GGGTGATA", "binding signal": "0.4596 ± 0.00219"}, {"sequence": "CACACCGC", "binding signal": "0.164 ± 0.108"}, {"sequence": "AAACGTAT", "binding signal": "0.262 ± 0.0965"}, {"sequence": "AATACCCA", "binding signal": "0.2902 ± 0.00209"}, {"sequence": "AGTATACC", "binding signal": "0.389 ± 0.0206"}, {"sequence": "AAGGGATA", "binding signal": "0.37 ± 0.0084"}, {"sequence": "AACCATAT", "binding signal": "0.303 ± 0.013"}, {"sequence": "CATCGAAG", "binding signal": "0.178 ± 0.0656"}, {"sequence": "GCTAGATA", "binding signal": "0.255 ± 0.0399"}, {"sequence": "GGATTACC", "binding signal": "0.271 ± 0.0437"}, {"sequence": "TAGTGATA", "binding signal": "0.415 ± 0.0394"}, {"sequence": "ACTGATCG", "binding signal": "0.156 ± 0.0405"}, {"sequence": "TATAGCGA", "binding signal": "0.164 ± 0.0391"}, {"sequence": "TAATATCA", "binding signal": "0.34 ± 0.0768"}, {"sequence": "ATCGATCA", "binding signal": "0.17 ± 0.0323"}, {"sequence": "GCTATCCC", "binding signal": "0.281 ± 0.0159"}, {"sequence": "ACACCGTA", "binding signal": "0.344 ± 0.0258"}, {"sequence": "ATATGTCG", "binding signal": "0.272 ± 0.052"}, {"sequence": "ATACCGTC", "binding signal": "0.396 ± 0.0211"}]}]}
